Results filed as inconclusive are left out. Activity calls are given as the source filed them. The call rests on the fitted dose curve; in most records, active means well fitted curve in the direction sought with a large enough effect; inconclusive means small, poorly fitted or top-dose-only effect, or another doubt; inactive means no such curve, though single readings can be large or run the other way.

Data on 26 compounds can be found in PubChem BioAssay (NCATS).

Sequence of Protein phosphatase 1D (Homo sapiens) (O15297 whole entry, looked up): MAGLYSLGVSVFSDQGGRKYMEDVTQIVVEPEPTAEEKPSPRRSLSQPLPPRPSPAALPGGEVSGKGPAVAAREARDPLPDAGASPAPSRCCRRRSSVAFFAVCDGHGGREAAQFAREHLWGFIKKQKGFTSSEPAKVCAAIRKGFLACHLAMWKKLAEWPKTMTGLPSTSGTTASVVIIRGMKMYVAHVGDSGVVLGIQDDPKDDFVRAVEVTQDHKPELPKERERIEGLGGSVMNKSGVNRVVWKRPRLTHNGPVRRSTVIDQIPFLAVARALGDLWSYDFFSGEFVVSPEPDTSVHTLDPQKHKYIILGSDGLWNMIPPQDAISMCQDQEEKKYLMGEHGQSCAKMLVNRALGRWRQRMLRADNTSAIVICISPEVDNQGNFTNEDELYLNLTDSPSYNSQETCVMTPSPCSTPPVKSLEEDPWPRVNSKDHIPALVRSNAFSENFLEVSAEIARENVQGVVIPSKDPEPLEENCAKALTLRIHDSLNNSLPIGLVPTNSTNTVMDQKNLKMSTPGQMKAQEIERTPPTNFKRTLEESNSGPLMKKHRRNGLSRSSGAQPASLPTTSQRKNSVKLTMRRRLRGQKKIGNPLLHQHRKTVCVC

The assay has as its target Protein phosphatase 1D (Homo sapiens) (UniProt O15297). Nature of the assay: Rhodamine-PBP qHTS Assay for Modulators of WT P53-Induced Phosphatase 1 (WIP1) (AID 1347425). Conditions: recombinant WIP1, Rhodamine-PBP phosphate fluorescence, real-time; series mostly up to 57.5 µM. In short, it runs like this: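 Read-out: Rhodamine-PBP fluorescence (ex 525/em 598 nm) for released Pi, read each minute for 11 min after adding 10 uM VEPPL-pS-QETFS; signal taken as f1 minus pre-substrate f0. Enzyme 5 nM WIP1 with 1 hr room-temperature compound preincubation.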
(In general: In qHTS, concentration-response curves come from the screen itself.)
As to `OC1(c2ccccc2)CCNCC1`, the outcome was inactive.

For `CCCCC(O)/C=C(C)/C=C/C=C/C(=O)N1CCCC1=O` (stereo unspecified), the outcome was inactive.

Consider `CCS(=O)(=O)c1ccc(OC)c(C(=O)OC)c1`, for which the outcome was inactive.

Regarding `CN1CCC(Nc2ncc3ncnc(Nc4ccc(F)c(Cl)c4)c3n2)CC1`, the result was inactive.

Take `CC(=O)N1CCN(c2ccc(O)cc2)CC1`: the result was inactive.

With `CO[C@@H]1[C@@H](OC)[C@H](C)[C@@](O)(CC(=O)O)O[C@H]1[C@H](C)[C@H]1O[C@@]2(CC[C@@](C)([C@H]3CC[C@@](C)([C@@H]4O[C@@H]([C@H]5O[C@](C)(O)[C@H](C)C[C@@H]5C)C[C@@H]4OC4C[C@H](OC)[C@@H](OC)[C@H](C)O4)O3)O2)C[C@H](O)[C@H]1C` (stereo partly specified), the outcome was inactive.

Regarding `CC(C)(C)C(=O)OCOC(=O)C1N2C(=O)CC2S(=O)(=O)C1(C)C` (stereo unspecified), the result was inactive.

In the case of `CC(=O)OCC[N+](C)(C)C`, the outcome was inactive.

For the compound `CN1CCCN(C(c2ccccc2)c2ccc(Cl)cc2)CC1` (stereo unspecified), the result was inactive.

Consider `CN(C)CCOC(c1ccccc1)c1ccc(Br)cc1` (stereo unspecified), for which the outcome was inactive.

Take `Brc1ccccc1-c1ccccc1`: the outcome was inactive.

`CCN1CCN(C(=O)N[C@@H](C(=O)N[C@@H]2C(=O)N3[C@@H]2SC(C)(C)[C@H]3C(=O)O)c2ccccc2)C(=O)C1=O`: the outcome was inactive.

For the compound `CCCCOCCOC(=O)c1cccnc1`, the result was inactive.

As for `O=C1CC2(CCCC2)CC(=O)N1CCNCC1COc2ccccc2O1` (stereo unspecified), the result was inactive.

On to `CC(=O)CC/C=C(\C)CC/C=C(\C)CC/C=C(\C)CCC=C(C)C`, for which the result was inactive.

Regarding `Cc1onc(-c2c(Cl)cccc2Cl)c1C(=O)Cl`, the result was inactive.

Turning to `OC[C@]1(O)OC[C@@H](O)[C@H](O)[C@@H]1O`, the result was inactive.

Consider `CCCC(=O)O[C@]1(C(=O)CCl)[C@@H](C)C[C@H]2[C@@H]3CCC4=CC(=O)C=C[C@]4(C)[C@@]3(F)C(=O)C[C@@]21C`, for which the outcome was inactive.

On to `NC(=O)C1(N2CCCCC2)CCN(CCCN2c3ccccc3CCc3ccc(Cl)cc32)CC1`, for which the result was inactive.

For the compound `CC(CC1c2ccccc2CCc2ccccc21)CN(C)C` (stereo unspecified), the outcome was inactive.

On to `COc1ccc2c(c1)CCCC2=O`, for which the outcome was inactive.

Turning to `CC(=O)OCC(=O)[C@@]1(O)CCC2C3CCC4=CC(=O)CC[C@]4(C)C3[C@@H](O)C[C@@]21C` (stereo partly specified), the outcome was inactive.

Turning to `CC(C)(C)C1CCC(CC2=C(O)c3ccccc3C(=O)C2=O)CC1` (stereo unspecified), the result was inactive.

Consider `CC(=O)O[C@H]1CC[C@@]2(C)C(=CC[C@@H]3[C@@H]2CC[C@]2(C)C(C(C)=O)=CC[C@@H]32)C1`, for which the outcome was inactive.

For the compound `O=C(CCCl)NCc1ccccc1`, the outcome was inactive.

For the compound `CCCCN(CCN(CCCC)C(=O)N1CCOCC1)C(=O)N1CCOCC1`, the result was inactive.
